In PubChem BioAssay (Tox21):
Results filed as inconclusive are left out. Entries that show only a call come without a potency. The source holds several records for some structures; these can differ, active in one and inactive in another. Active and inactive are the calls of the source. Unless noted, calls follow the shape of the dose curve; as a rule, active = well fitted curve in the direction sought with a large enough effect in the repeat runs; inconclusive = weak or mixed curves; inactive = no such curve, though single readings can be large; an effect the other way counts as inactive or inconclusive.

What was measured:
[1] = biological target: Thyrotropin-releasing hormone receptor (Homo sapiens) (UniProt P34981); test: qHTS assay to identify small molecule agonists of the thyrotropin-releasing hormone receptor (TRHR) signaling pathway (AID 1346891; calls by dose curve;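 also: HEK293 cells expressing TRHR with calcium dye readout; series mostly up to about 58 µM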)
Summary of the method: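 In 1536-format, 1500 TRHR-Hek293 cells per well grew 18 h, took up calcium dye for 2 h at 37 °C, received compound, and were read kinetically; 15-point titrations, triplicates.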

[2] = Human pregnane X receptor (PXR) small molecule agonists, qHTS cell viability counter screen (AID 1346977); also: nearly all actives have a fitted effect of over 50% in size; also: potency is read from the fitted curve at half-maximal effect
Summary of the method: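 Readout is CellTiter-Fluor fluorescence from PXR-Luc HepG2 cells. Plated cells rested 5hr, then were treated with compounds for 24hr at 37C and 5% CO2, with reagent present during the last hour.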

[3] = Caspase-3/7 induction in CHO-K1 cells by small molecules, qHTS cell viability counter screen (AID 1346979); also: nearly all actives have a fitted effect of over 35% in size; also: potency is read from the fitted curve at half-maximal effect
Summary of the method: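 To flag cytotoxic compounds, treated CHO-K1 wild-type cells were given CellTiter-Fluor at 16hr and read fluorescently after 1hr at 37C; the caspase-3/7 luminescence was measured in these same wells.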

[4] = Caspase-3/7 induction in CHO-K1 cells by small molecules, qHTS assay (AID 1346980); also: nearly all actives have a fitted effect of over 15% in size
Summary of the method: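 Wild-type cells were seeded at 1,500 per well and settled 5 hr at 37 C, 5% CO2, then exposed to DMSO-dissolved compounds for 17 hr. Caspase-Glo 3/7 reagent was added, and luminescence was read after 30min at room temperature.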

[5] = Caspase-3/7 induction in HepG2 cells by small molecules, qHTS cell viability counter screen (AID 1346981); also: nearly all actives have a fitted effect of over 30% in size; also: potency is read from the fitted curve at half-maximal effect
Summary of the method: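 In this quantitative HTS counter screen, compounds delivered in DMSO were left on unmodified HepG2 cells for 16 hr at 37 C. Viability was then determined fluorometrically with CellTiter-Fluor, in parallel with caspase-3/7 induction in the same wells.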

[6] = biological target: Nuclear receptor subfamily 1 group I member 2 (Homo sapiens) (UniProt O75469); test: Human pregnane X receptor (PXR) small molecule agonists, qHTS assay (AID 1346982); also: nearly all actives have a fitted effect of over 35% in size
Summary of the method: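 Reporter HepG2 cells expressing PXR-Luc are cultured in charcoal-stripped FBS (5%), treated with compounds for 24 hr at 37 C, and assayed by ONE-Glo luminescence after 30 min at room temperature.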

[7] = biological target: Cytochrome P450 2D6 (Homo sapiens) (UniProt P10635); test: Cytochrome P450 Family 2 Subfamily D Member 6 (CYP2D6) small molecule antagonists: luciferase reporter qHTS assay (AID 1671196); also: series mostly up to about 120 µM; nearly all actives have a fitted effect of over 50% in size
Summary of the method: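 Test chemicals meet CYP2D6 plus proluciferin substrate (10 min, RT); NADPH regenerating solution then drives turnover for 1 h. Detection reagent halts the reaction; luminescence measured after 20 min.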

[8] = biological target: Cytochrome P450 2C19 (Homo sapiens) (UniProt P33261); test: Cytochrome P450 Family 2 Subfamily C Member 19 (CYP2C19) small molecule antagonists: luciferase reporter qHTS assay (AID 1671197); also: nearly all actives have a fitted effect of over 65% in size; also: potency is read from the fitted curve at half-maximal effect; as to activity change, negative = inhibition: series mostly up to about 120 µM
Summary of the method: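 Relative luminescence units recorded 20 min after the detection reagent stopped a 1 h, 37C CYP2C19 reaction on proluciferin substrate, which was started by NADPH regeneration following 10 min room-temperature compound preincubation; ketoconazole positive control.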

[9] = biological target: Cytochrome P450 2C9 (Homo sapiens) (UniProt P11712); test: Cytochrome P450 Family 2 Subfamily C Member 9 (CYP2C9) small molecule antagonists: luciferase reporter qHTS assay (AID 1671198); also: series mostly up to about 120 µM; nearly all actives have a fitted effect of over 50% in size
Summary of the method: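 CYP2C9 activity was measured with a P450-Glo proluciferin substrate. Enzyme–substrate mix was held with compound for 10 min at room temperature, then NADPH regeneration solution was added for 1 h at 37C. Luciferin product was read as luminescence.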

[10] = biological target: Cytochrome P450 1A2 (Homo sapiens) (UniProt P05177); test: Cytochrome P450 Family 1 Subfamily A Member 2 (CYP1A2) small molecule antagonists: luciferase reporter qHTS assay (AID 1671199); also: nearly all actives have a fitted effect of over 50% in size; also: potency is read from the fitted curve at half-maximal effect; as to activity change, negative = inhibition: series mostly up to about 120 µM
Summary of the method: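 Steps: enzyme-substrate mix dispensed; test compounds and furafylline control pinned in; 10 min room temperature; NADPH regeneration solution added, 1 h; reaction stopped with luciferin detection reagent; luminescence read after 20 min.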

[11] = biological target: Voltage-gated inwardly rectifying potassium channel KCNH2 (Homo sapiens) (UniProt Q12809); test: Human Ether-a-go-go-Related Gene (hERG) channel small molecule antagonists: fluorescence cell-based qHTS assay (AID 1671200)
Summary of the method: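 Measured: Tl+ flux via fluorescence (480/540 nm) in hERG-expressing U2OS cells after 1 h dye loading at room temperature.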

[12] = biological target: Cytochrome P450 3A4 (Homo sapiens) (UniProt P08684); test: Cytochrome P450 Family 3 Subfamily A Member 4 (CYP3A4) small molecule antagonists: luciferase reporter qHTS assay (AID 1671201)
Summary of the method: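 Setup: enzyme-substrate mix, compound pin transfer, 10 min RT. Reaction: NADPH regeneration solution, 1 h RT. Readout: detection reagent stops turnover, luminescence measured after 20 min, expressed in relative luminescence units.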

[13] = Caspase-3/7 induction in HepG2 cells by small molecules, qHTS assay (AID 1346978); also: nearly all actives have a fitted effect of over 15% in size
Summary of the method: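 Wild-type HepG2 cells (2,000/well) were settled 5 h at 37 C, 5% CO2, then exposed to compounds in DMSO for 17 h. Caspase-3/7 activity was read by luminescence 30 min after adding Caspase-Glo 3/7 reagent at room temperature.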

[14] = biological target: Nuclear receptor subfamily 1 group I member 2 (Rattus norvegicus) (UniProt Q9R1A7); test: Rat pregnane X receptor (rPXR) activation by small molecules, qHTS assay (AID 1346983); conditions: rPXR luciferase reporter cells, One-Glo luminescence, 24 h; stronger effect = higher value; also: nearly all actives have a fitted effect of over 20% in size
Summary of the method: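 Cell-based rPXR luciferase reporter assay, 2,000 cells per well, rested 5hr at 37 C before compound addition in DMSO, then 24 hr at 37 C. One-Glo reagent was added and luminescence read after 30 min at room temperature.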

[15] = biological target: Nuclear receptor subfamily 1 group I member 2 (Homo sapiens) (UniProt O75469); test: CYP3A4 induction through human pregnane X receptor (PXR) by small molecules, qHTS assay (AID 1346984); also: nearly all actives have a fitted effect of over 40% in size
Summary of the method: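 Induction measured in HepG2-based DPX-2 cells co-expressing human PXR and a CYP3A4 promoter-driven luciferase. After a 24-hour compound exposure, cells received CYP3A4 luciferin substrate at 3uM final for 3 hours, and light output was then recorded.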

[16] = biological target: Nuclear receptor subfamily 1 group I member 2 (Homo sapiens) (UniProt O75469); test: Human pregnane X receptor (PXR) activation by small molecules, qHTS assay (AID 1346985); also: nearly all actives have a fitted effect of over 40% in size
Summary of the method: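 DPX-2 cells (HepG2 co-transfected with a PXR response element and a CYP3A4-promoter luciferase construct) were seeded at 2,000 per well, rested 5 hr at 37C, then exposed to DMSO-dissolved compounds for 24 hr. Activation was read as luciferase luminescence.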

Sequence of Cytochrome P450 1A2 (Homo sapiens) (P05177 whole entry, looked up): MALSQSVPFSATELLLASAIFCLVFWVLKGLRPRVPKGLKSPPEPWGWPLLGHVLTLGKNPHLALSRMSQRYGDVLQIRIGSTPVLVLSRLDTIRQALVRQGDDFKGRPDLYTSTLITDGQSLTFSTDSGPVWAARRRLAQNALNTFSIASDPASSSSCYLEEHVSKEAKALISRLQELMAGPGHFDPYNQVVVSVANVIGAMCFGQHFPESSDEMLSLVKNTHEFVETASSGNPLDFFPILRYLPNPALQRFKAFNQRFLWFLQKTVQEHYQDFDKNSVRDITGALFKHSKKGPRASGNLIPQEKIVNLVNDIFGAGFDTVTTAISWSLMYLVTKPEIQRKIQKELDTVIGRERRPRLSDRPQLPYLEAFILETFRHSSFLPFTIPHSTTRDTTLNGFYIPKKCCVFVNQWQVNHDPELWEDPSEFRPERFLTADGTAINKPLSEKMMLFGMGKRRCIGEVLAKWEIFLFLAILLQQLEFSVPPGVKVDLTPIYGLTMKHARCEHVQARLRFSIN
Sequence of Cytochrome P450 2C19 (Homo sapiens) (P33261 whole entry, looked up): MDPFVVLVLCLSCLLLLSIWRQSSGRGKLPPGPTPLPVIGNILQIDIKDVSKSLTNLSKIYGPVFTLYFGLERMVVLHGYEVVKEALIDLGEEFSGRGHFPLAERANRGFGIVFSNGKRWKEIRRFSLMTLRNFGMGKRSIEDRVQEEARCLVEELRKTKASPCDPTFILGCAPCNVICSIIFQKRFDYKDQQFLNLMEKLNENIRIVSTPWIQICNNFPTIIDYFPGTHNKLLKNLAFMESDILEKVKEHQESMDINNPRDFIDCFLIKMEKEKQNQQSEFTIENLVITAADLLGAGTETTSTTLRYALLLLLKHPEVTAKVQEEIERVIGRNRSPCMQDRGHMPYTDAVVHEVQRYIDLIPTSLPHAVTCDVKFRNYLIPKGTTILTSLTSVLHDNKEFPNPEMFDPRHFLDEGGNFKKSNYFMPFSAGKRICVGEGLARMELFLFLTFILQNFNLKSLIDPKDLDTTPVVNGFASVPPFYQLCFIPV
Sequence of Cytochrome P450 2D6 (Homo sapiens) (P10635 whole entry, looked up): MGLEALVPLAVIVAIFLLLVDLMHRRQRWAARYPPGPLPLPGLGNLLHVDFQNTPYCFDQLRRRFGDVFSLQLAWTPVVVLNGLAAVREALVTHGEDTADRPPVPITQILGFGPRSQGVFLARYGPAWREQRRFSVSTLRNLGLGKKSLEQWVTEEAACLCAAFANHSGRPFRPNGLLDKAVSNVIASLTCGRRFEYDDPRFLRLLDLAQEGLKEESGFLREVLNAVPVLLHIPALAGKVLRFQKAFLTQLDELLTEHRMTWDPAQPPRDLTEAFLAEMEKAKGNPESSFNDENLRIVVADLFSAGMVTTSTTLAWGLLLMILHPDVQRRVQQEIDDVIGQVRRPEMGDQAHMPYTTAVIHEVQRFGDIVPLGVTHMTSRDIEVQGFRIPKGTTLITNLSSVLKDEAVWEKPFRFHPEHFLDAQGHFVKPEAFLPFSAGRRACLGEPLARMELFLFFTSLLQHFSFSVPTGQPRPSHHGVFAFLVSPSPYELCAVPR
Sequence of Voltage-gated inwardly rectifying potassium channel KCNH2 (Homo sapiens) (Q12809 whole entry, looked up): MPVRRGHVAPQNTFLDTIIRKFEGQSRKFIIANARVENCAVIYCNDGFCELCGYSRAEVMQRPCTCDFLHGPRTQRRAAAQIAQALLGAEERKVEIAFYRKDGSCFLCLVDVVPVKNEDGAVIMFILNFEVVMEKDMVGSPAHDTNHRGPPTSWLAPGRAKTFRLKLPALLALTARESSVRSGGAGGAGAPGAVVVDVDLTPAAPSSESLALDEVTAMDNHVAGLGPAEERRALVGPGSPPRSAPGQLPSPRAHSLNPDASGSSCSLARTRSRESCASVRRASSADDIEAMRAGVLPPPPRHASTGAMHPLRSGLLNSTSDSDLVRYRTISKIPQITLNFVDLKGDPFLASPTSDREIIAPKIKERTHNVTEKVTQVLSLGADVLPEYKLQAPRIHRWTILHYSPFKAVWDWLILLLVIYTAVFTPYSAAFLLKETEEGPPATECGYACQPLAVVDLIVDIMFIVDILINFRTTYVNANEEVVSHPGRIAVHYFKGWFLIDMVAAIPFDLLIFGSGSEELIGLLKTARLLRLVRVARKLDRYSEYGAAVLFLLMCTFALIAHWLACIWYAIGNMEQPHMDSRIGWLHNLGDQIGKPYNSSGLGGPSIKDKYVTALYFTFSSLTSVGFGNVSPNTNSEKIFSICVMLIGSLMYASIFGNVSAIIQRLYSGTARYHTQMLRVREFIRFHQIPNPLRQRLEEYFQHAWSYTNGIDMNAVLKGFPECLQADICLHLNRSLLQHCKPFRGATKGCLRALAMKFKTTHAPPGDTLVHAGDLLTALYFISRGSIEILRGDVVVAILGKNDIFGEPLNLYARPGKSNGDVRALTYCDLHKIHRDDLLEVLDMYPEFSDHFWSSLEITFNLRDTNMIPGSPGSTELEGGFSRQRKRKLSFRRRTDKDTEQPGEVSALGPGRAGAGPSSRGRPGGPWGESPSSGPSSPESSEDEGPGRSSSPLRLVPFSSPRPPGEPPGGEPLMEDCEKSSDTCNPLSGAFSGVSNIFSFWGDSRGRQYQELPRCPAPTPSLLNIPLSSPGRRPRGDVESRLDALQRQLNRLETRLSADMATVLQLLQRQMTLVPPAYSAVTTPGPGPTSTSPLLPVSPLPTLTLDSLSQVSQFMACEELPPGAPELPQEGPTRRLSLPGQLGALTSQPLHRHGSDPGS
Sequence of Thyrotropin-releasing hormone receptor (Homo sapiens) (P34981 whole entry, looked up): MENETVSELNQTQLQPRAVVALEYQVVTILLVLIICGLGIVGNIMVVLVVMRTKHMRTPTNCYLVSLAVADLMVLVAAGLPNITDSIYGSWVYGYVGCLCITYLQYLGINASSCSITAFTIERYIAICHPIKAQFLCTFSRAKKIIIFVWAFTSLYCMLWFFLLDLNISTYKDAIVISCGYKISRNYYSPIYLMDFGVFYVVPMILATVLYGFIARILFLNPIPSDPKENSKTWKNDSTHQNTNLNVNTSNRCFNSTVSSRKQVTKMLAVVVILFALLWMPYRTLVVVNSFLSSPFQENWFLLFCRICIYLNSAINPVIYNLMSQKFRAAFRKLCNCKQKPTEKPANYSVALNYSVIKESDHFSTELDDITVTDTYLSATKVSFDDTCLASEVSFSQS
Sequence of Nuclear receptor subfamily 1 group I member 2 (Homo sapiens) (O75469 whole entry, looked up): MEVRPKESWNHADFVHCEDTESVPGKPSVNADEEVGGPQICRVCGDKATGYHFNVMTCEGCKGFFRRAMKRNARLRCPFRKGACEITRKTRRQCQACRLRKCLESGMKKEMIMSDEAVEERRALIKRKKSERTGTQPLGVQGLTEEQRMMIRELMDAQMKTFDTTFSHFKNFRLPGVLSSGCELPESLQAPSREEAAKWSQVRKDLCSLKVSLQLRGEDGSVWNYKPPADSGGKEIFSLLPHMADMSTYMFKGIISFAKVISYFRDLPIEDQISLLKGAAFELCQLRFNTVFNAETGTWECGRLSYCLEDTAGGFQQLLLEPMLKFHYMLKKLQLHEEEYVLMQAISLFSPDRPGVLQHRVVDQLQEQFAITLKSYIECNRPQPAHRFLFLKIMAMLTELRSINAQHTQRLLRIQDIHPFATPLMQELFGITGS
Sequence of Cytochrome P450 2C9 (Homo sapiens) (P11712 whole entry, looked up): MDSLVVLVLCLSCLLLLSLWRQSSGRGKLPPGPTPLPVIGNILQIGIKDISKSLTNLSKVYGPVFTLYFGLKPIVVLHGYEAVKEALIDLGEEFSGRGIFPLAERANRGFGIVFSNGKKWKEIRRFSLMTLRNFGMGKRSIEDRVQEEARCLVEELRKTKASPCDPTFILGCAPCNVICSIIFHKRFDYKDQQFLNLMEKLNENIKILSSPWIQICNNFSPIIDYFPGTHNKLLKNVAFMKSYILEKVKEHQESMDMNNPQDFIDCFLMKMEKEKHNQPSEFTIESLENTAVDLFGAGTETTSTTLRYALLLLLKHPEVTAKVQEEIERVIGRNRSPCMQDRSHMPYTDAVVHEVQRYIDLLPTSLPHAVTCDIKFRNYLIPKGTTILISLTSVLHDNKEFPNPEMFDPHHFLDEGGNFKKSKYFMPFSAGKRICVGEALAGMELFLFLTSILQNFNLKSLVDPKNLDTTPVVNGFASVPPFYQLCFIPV
Sequence of Cytochrome P450 3A4 (Homo sapiens) (P08684 whole entry, looked up): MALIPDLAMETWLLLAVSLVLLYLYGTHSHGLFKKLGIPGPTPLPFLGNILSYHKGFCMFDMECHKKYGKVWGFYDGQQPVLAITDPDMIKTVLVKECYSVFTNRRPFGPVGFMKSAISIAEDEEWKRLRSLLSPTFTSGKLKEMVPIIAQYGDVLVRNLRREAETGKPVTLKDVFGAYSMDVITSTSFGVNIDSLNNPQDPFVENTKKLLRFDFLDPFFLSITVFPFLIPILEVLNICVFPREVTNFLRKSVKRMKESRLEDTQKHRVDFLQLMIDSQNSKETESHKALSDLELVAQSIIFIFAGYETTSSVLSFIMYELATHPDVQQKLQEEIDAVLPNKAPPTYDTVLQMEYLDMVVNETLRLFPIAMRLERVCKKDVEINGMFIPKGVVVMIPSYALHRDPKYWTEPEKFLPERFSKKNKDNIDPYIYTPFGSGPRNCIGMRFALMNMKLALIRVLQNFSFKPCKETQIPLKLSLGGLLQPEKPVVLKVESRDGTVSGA
Sequence of Nuclear receptor subfamily 1 group I member 2 (Rattus norvegicus) (Q9R1A7 whole entry, looked up): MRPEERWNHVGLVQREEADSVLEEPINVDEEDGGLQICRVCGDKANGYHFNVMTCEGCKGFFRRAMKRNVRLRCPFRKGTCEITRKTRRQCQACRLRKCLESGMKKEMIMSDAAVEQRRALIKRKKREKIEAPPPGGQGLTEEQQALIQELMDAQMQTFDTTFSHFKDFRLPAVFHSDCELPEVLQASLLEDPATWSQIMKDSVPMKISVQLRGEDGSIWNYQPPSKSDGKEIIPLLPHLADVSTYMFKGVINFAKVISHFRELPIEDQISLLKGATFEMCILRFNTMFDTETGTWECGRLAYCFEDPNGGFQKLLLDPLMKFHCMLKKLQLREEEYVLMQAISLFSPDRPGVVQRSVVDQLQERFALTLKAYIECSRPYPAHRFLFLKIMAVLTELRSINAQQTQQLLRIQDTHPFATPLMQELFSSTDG

Row | SMILES | outcome [1] | Potency [2] | Potency [3] | outcome [4] | Potency [5] | Potency [6] | Potency [7] | Potency [8] | Potency [9] | Potency [10] | Potency [11] | Potency [12] | Potency [13] | max activation [14] | Potency [15] | outcome [16] | activity change, negative = inhibition [8] | activity change, negative = inhibition [10]
1 | Cc1ccc(S(=O)(=O)N=C=O)cc1 | inactive | 28.2 µM (active) and inactive | 6.73 µM (active) and inactive | inactive | 53.4 µM (active) and inactive | inactive | inactive | inactive | inactive | inactive | inactive | inactive |  |  |  |  |  | 
2 | COC(=O)CCCC(=O)OC | inactive | inactive |  | inactive | inactive | inactive | inactive | inactive | inactive | inactive | inactive | inactive |  |  |  |  |  | 
3 | Brc1ccc(Br)c(Br)c1 |  | inactive | inactive | inactive | inactive | inactive | inactive | inactive | inactive | inactive | inactive | inactive | inactive |  |  |  |  | 
4 | CCOCCOCCOCCO |  | inactive | inactive | inactive | inactive |  | inactive | 82.4 µM (active) and inactive |  |  | inactive | inactive | inactive |  |  |  |  | 
5 | CCNC(=S)NCC |  | inactive | inactive | inactive | inactive | inactive | inactive | inactive | inactive | 44.8 µM (active) | inactive | inactive | inactive |  |  |  |  | 
6 | CCCCCCCCCCCCCCCC(=O)OC(C)C | inactive | inactive | inactive | inactive | inactive |  | inactive | inactive | inactive | inactive | inactive | inactive |  | -0.875% (inactive) | inactive | inactive |  | 
7 | CCc1ccccc1CC | inactive | inactive | inactive | inactive | inactive |  | inactive |  | inactive |  | inactive | inactive |  |  |  |  | 2.36% [at 23.6 µM] (inactive) | -28.6% [at 23.6 µM] (inactive)
8 | CCCOC(=O)c1ccccc1 |  | inactive | inactive | inactive | inactive | inactive | inactive | inactive | inactive | inactive | inactive | inactive | inactive | -6.55% (inactive) | inactive | inactive |  | 
9 | O=c1[nH]cnc2[nH]ncc12 |  | inactive | inactive | inactive | inactive |  | inactive | inactive | inactive | inactive | inactive | inactive | inactive |  |  |  |  | 
